From PubChem BioAssay
Rows were chosen to be rich in hits. Some 2.3% of all compounds tested hit in one or more screens of this group.
pPAFAH inh = inhibitors of human plasma PAF acetylhydrolase (pPAFAH); Q13093; recombinant pPAFAH, FP-rhodamine probe fluorescence polarization; inhibition, % at 3.39 µM; 330,000 compounds, 1.5% hits; AID 463082;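 active = inhibition above the mean inhibition across the screen plus 3 SD, cut at about 25% in these data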;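 note: inhibitors block binding of the rhodamine activity-based probe so polarization drops; 0% = enzyme with DMSO and 100% = wells lacking pPAFAH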
PME-1 primary = PME-1 (human) inhibition | Q9Y570 | recombinant PME-1, FP-Rh probe fluorescence polarization | inhibition, % at 5.9 µM | 320,000 compounds, 0.53% hits | AID 2130;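 active = inhibition above the campaign mean of all compounds plus 3 SD, cut at about 26% in these data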;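 note: competitive labeling of PME-1 active site by serine hydrolase directed probe; 0% = PME-1 with DMSO and 100% = wells lacking PME-1 enzyme; inhibitors block probe labeling so polarization falls and inhibition rises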
Target sequence (Q9Y570 whole entry, looked up): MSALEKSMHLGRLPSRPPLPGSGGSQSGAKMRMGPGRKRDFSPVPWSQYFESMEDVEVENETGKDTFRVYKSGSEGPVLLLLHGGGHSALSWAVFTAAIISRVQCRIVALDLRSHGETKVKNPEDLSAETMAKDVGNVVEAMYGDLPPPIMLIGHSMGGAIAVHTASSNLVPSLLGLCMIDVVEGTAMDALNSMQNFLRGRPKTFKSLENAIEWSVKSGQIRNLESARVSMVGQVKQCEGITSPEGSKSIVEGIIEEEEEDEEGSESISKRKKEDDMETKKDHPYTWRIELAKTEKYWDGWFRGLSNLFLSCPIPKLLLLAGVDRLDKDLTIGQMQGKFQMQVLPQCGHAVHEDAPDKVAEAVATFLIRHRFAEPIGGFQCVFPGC
GSTO1 counter = GSTO1 inhibition, counter-screen for RBBP9 inhibitors | recombinant GSTO1, activity-based probe fluorescence polarization | inhibition, % at 5.96 µM | 300,000 compounds, 1.1% hits | AID 1974;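 active = inhibition above the campaign mean inhibition plus 3 SD, cut at about 35% in these data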;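 note: 0% = GSTO1-1 with DMSO and 100% = wells lacking GSTO1-1 enzyme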
Target sequence (P78417 whole entry, looked up): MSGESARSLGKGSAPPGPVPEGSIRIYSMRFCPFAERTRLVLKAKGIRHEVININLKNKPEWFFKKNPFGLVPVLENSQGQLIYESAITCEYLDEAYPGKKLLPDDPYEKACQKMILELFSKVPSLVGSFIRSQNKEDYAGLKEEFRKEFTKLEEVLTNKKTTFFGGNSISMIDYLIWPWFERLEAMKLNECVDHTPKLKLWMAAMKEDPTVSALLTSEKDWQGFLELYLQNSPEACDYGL
Fam108B counter = blocks mouse Fam108B hydrolase in RBBP9 counter-screen; 300,000 compounds, 0.33% hits; inhibition, % at 9.51 µM; recombinant Fam108B, FP-Rh probe fluorescence polarization;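 active = inhibition above the screen mean inhibition plus 3 SD, computed separately per campaign, cut at about 18% in these data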;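 note: inhibitors lower polarization as less probe binds the enzyme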
PAD4 inh = blocks human protein arginine deiminase 4. Q9UM07. recombinant PAD4, RCA probe fluorescence polarization. inhibition, % at 6.36 µM. 330,000 compounds, 0.41% hits;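 active = percent inhibition above a cutoff equal to the mean of all tested compounds plus 3 SD, cut at about 15% in these data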;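 note: 0% = PAD4 with RCA probe and DMSO and 100% = probe without PAD4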
GSTO1 inh conf = GSTO1 (human) inhibition, confirmation; shares compounds with GSTO1 counter; recombinant GSTO1, probe fluorescence polarization; inhibition, % at 5.96 µM; 2,400 compounds, 54% hits; AID 2176;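 active = inhibition above the primary screen's cutoff, its mean inhibition plus 3 SD, cut at about 35% in these data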;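 note: loss of polarization as inhibitors block binding of rhodamine sulfonate ester activity probe; 0% = GSTO1 with DMSO and 100% = wells lacking GSTO1 enzyme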
GSTO1 recomb ABPP = inhibitors of recombinant human GSTO1; shares compounds with GSTO1 counter; gel ABPP SE-Rh probe fluorescence; inhibition, % at 1 µM; 130 compounds, 30% hits;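 active = inhibition of the enzyme GSTO1 above about 75%, limit read from the data; inactive = inhibition below that limit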
An asterisk follows results filed as active; · = not tested or not shown.

SMILES	pPAFAH inh	PME-1 primary	GSTO1 counter	Fam108B counter	PAD4 inh	GSTO1 inh conf	others
O=C(CSc1nc(=O)n(CCCN2CCOCC2)c2c1CCCC2)Nc1cccc(Cl)c1	8.4	4.6	-10.7	-1.9	-4.6	·
Cc1ccc(CC(=O)NCCN2CCOCC2)cc1	0.3	-1.8	3.4	2.2	-1.2	·
CC(=O)Oc1ccc(NC(=O)CSc2ccccc2)cc1	1.4	4.5	8.5	-0.4	-6.1	·
O=C(O)c1cc(-c2ccco2)nc2ccccc12	18.6	-0.6	7.3	4.2	-1.5	·
O=C(OCC(=O)N1CCCCC1)c1cc(NS(=O)(=O)c2ccc(Cl)c([N+](=O)[O-])c2)ccc1O	7.8	-8.3	51.2*	3.9	-6.0	56.5*
O=C(CCl)N1c2ccccc2SCC1c1ccccc1 (stereo unspecified)	6.4	1.7	85.7*	0.2	4.4	93.6*	GSTO1 recomb ABPP=75.0*
COc1ccc(-c2cn(-c3ccccc3)c3[n+]2CCS3)cc1	-5.7	3.7	-5.3	13.5	2.7	·
NC(=S)NNC(=O)COc1ccccc1O	-2.1	-3.8	15.5	-3.1	-5.7	·
Cc1ccc(S(=O)(=O)N(CC2CO2)c2cccc([N+](=O)[O-])c2)cc1 (stereo unspecified)	4.5	6.5	96.7*	0.9	-1.5	96.6*	GSTO1 recomb ABPP=59.0
C[C@H](NC(=O)[C@@H]1Cc2ccccc2CN1)C(=O)NC1CCCC1	0.8	-2.7	0.1	0.0	0.5	·
CC(C)C[C@@]12C(=O)N(c3cccc(F)c3)C(=O)N1[C@H](c1ccc(Cl)cc1)[C@@H]1C(=O)N(C3CCCCC3)C(=O)[C@@H]12	0.9	-7.0	-11.4	-1.4	-1.2	·
O=C(NC1CCN(CC(=O)N(c2ccccc2)c2ccccc2)CC1)c1ccc([N+](=O)[O-])cc1	3.5	0.0	5.7	-1.9	0.2	·
O=C(CCC1CCCCC1)NCCS(=O)(=O)N1CCN(c2ccccc2)CC1	10.8	3.1	-1.8	-0.9	0.6	·
O=C1CCCC(O)=C1C=Nc1ccc(O)cc1	8.1	-6.6	60.1*	-2.5	-7.4	2.4
NC(=S)N/N=C/c1coc2ccc(O)cc2c1=O	7.3	7.5	66.6*	-0.2	3.0	12.4
O=C(N/N=C/c1ccc(F)cc1)c1cc(-c2ccco2)nc2ccccc12	30.4*	4.8	57.3*	6.1	-1.1	22.5
CCN(CC)c1ccc2c(c1)CCCN2	20.1	1.4	42.1*	2.0	1.5	4.6
Cc1ccc(-c2ccc(/C=C/C(=O)c3ccccc3)o2)cc1	17.4	1.4	-4.7	-2.9	-12.5	·
O=C(OCC(=O)N1CCC(c2ccccc2)=N1)c1ccc([N+](=O)[O-])s1	25.3*	11.8	57.7*	12.3	-2.6	29.0
O=C1CC(NC(=O)C(F)(F)F)=NN1c1ccccc1	-8.2	-4.8	44.3*	-1.4	-13.0	9.7
O=[N+]([O-])c1ccc(N(CC2CO2)S(=O)(=O)c2ccccc2)cc1 (stereo unspecified)	4.1	2.6	85.2*	1.1	3.0	91.6*	GSTO1 recomb ABPP=53.0
CCOc1ccc(/C=C/c2nc(C#N)c(NCCCN(C)C)o2)cc1	0.9	-12.2	3.5	-2.6	6.9	·
COc1ccc(-n2nc(C(=O)N3CCC(N4CCCCC4)CC3)c3c4ccccc4n(C)c3c2=O)cc1	2.6	0.9	-2.8	3.3	-4.9	·
COc1ccccc1C(=O)NC(=S)Nc1ccccc1N1CCCC1	6.4	-1.5	39.7*	0.2	3.7	8.3
CC(Oc1ccc(Cl)cc1Cl)C(=O)NC1=NN(c2ccccc2)C(=O)C1 (stereo unspecified)	12.3	7.3	39.1*	3.2	8.9	-2.0
SMILES	pPAFAH inh	PME-1 primary	GSTO1 counter	Fam108B counter	PAD4 inh	GSTO1 inh conf	others
c1ccc(COCCC2CO2)cc1 (stereo unspecified)	2.5	-4.5	61.1*	-1.1	0.1	72.2*	GSTO1 recomb ABPP=59.0
O=C(Nc1ccc(CN2CCCCC2)cc1)Nc1ccc(Br)cc1Cl	-0.9	-4.6	0.2	3.3	-1.6	·
Cc1ccc(O)c(N=CC2=C(O)c3ccccc3C2=O)c1	30.2*	34.1*	68.4*	16.4	3.8	25.7
O=C(CCl)Nc1c2c(nn1-c1ccccc1)CSC2	4.0	-0.6	97.9*	-3.0	1.3	98.0*
O=C1CN(C(=O)COC(=O)CNC(=O)c2ccccc2)c2ccccc2N1	-0.5	0.5	89.2*	-0.6	-3.2	2.6
Cn1cc(C(=O)c2cccc(Cl)c2Cl)cc1C(=O)O	4.4	-5.1	7.0	-5.8	1.4	·
O=c1c2ccccc2ncn1Cc1ccc(Cl)c(Cl)c1	-5.1	-0.4	-0.3	-1.0	2.1	·
COc1ccc(N(CC(=O)NCCC2=CCCCC2)S(=O)(=O)c2ccc(C)cc2)cc1	3.5	-4.5	6.7	-0.7	-0.7	·
Cn1cccc1-c1nc2ccccc2[nH]1	5.3	3.1	-0.7	-0.3	-7.0	·
Cc1[nH]c2ccccc2c1C(=O)COC(=O)c1ccc([N+](=O)[O-])s1	12.9	18.3	51.6*	6.5	-12.6	19.6
Cc1ccc(-c2cc(O)cc3sc(=O)oc23)cc1C	14.0	-0.3	53.4*	3.5	6.6	7.8
Cc1cccc(C(=O)NC2C(=O)NNC2c2ccc(Cl)cc2)c1 (stereo unspecified)	3.0	-1.7	44.5*	-2.0	-1.5	5.5
CCCCC(=O)Nc1nnc(CCc2ccccc2)s1	3.8	1.9	4.9	4.6	2.6	·
Cc1c(N=c2c(=O)c3ccccc3c2=O)c(=O)n(-c2ccccc2)n1C	2.3	-6.7	57.0*	1.4	-6.0	76.8*
O=C(CCl)N=c1sccn1Cc1ccc(Cl)cc1Cl	7.5	0.8	75.9*	-4.1	1.1	90.8*
CC(C)(C)OC(=O)C[C@@H]1C/C=C\C[C@H](CC(=O)NCCO)C(=O)N2CCC[C@@H]2COC1=O	-1.2	·	·	·	2.9	·
CCc1ccc(NC(=O)COn2nnc3ccc(S(=O)(=O)N(C)C)cc32)cc1	5.2	2.8	26.3	-3.7	-2.1	·
O=C1/C(=C\c2ccc(O)c(O)c2)N=C2CCCCCN12	4.0	-6.0	44.4*	-2.6	1.6	5.9
COc1cccc2c(SCC(=O)N/N=C/c3ccc(O)c(O)c3)cc(C)nc12	15.8	1.5	61.7*	2.3	1.1	9.1
C=CCn1c(SCc2ccc(C(=O)Nc3ccccc3)cc2)nnc1-c1ccccc1	3.4	2.1	0.5	-1.4	1.0	·
CCCN(C(=O)CCl)C1=CCCCC1	0.6	0.1	38.2*	-2.9	-3.6	57.9*	GSTO1 recomb ABPP=63.0
COc1ccc(N)cc1-n1c(C)ccc1C	8.8	0.3	44.6*	5.2	10.3	5.9
O=C(O)c1ccc(N=N/C(=N\Nc2ccc(C(=O)O)cc2)c2ccccc2)cc1	27.2*	1.4	39.3*	5.9	1.2	67.4*
